From ChEMBL document CHEMBL4513216, “Probing the Open Global Health Chemical Diversity Library for Multistage-Active Starting Points for Next-Generation Antimalarials” (ACS Infect Dis, 2020)
Hit rate of the full screen: of about 68,000 compounds, about 2,700 (4%) showed an effect of 50% or more. Only a selection was taken, and strong results are over-represented in it overall.

test system: Plasmodium berghei; assay: Screen against P. berghei liver stage (PbLuc), transformed with Luciferase, at 2uM; format: functional, HepG2; details: tested at 2 uM

| SMILES | INHIBITION |
| --- | --- |
| COc1ccc(CNC(C)c2cnn(C)c2)cc1OC1CCCC1 (stereo not given) | 51.76% |
| COC(=O)c1cccc2nc([C@H]3CCN(Cc4ccccc4)C3)oc12 | 1.29% |
| CCOCc1cncc2c1CCN(S(=O)(=O)c1ccccc1)C2 | -18.7% |
| COC[C@@H]1CCC[C@]12CN(CCc1ccccc1)CCO2 | -20.67% |
| CC(C)Cn1cncc1Cn1cccc(C(F)(F)F)c1=O | 1.22% |
| CCOC(=O)N(C)C1CCN(Cc2cnc3ccccn23)CC1 | 2.26% |
| COc1ccc(NC(=O)C2CC(=O)n3cnnc3S2)cc1 (stereo not given) | 6.05% |
| COCCNC(=O)C(C)n1nc(-c2ccco2)cc(N)c1=O (stereo not given) | 54.2% |
| CCc1cnc(CN(C(C)=O)C2CCN(CC3(O)CCCCC3)C2)o1 (stereo not given) | 43.79% |
| CC(C)c1nn(C)c(N(C)C)c1CNCc1ccc2c(c1)OCO2 | -41.21% |
| N#Cc1cccnc1N1CCCN(C(=O)CCc2cccs2)CC1 | 10.1% |
| COC(=O)c1sc(C(NC(=O)c2ccccc2)C2CC2)nc1C (stereo not given) | -13.12% |
| Cn1cc(N2CCC3(CCCN(Cc4ccoc4)C3)C2=O)cn1 (stereo not given) | 25.4% |
| c1ccc(-c2nc(CN3CCOC(Cn4cncn4)C3)cs2)cc1 (stereo not given) | 31.57% |
| Cc1cccc(CN2C(=O)CCC23CCN(Cc2cccn2C)CC3)n1 | 17.39% |
| Cn1ccnc1SCCNC(=O)CC1CCc2ccccc21 (stereo not given) | 1.88% |
| CS(=O)(=O)NCc1ccc(NC(=O)CC2=CCCCC2)cc1 | 35.9% |
| Cc1ccc(OCC2CCCN(Cc3ccc(CO)o3)C2)cc1 (stereo not given) | 69.67% |
| CCCS(=O)(=O)CC(=O)Nc1ccsc1 | 22% |
| Cc1nc(CN2CCC(c3nc4cc(Cl)ccc4o3)CC2)oc1C | 29.16% |
| Cc1nc(CN(C)C2CCN(CCc3cnn(C)c3)C2)no1 (stereo not given) | 31.7% |
| Cn1cc(C(=O)N2CCN(Cc3cscn3)CC2)ccc1=O | -15.08% |

| SMILES | INHIBITION |
| --- | --- |
| CC(C)(O)CN1CCN(C(=O)COCC(F)(F)F)CC1 | 13.76% |
| Cc1nc(CO[C@@H]2CN(Cc3cccnc3)[C@@H]3COC[C@@H]32)cs1 | 55.66% |
| CC[C@H]1N(CC2CCOCC2)CCC[C@]12CCC(=O)N2 | 65.91% |
| CN1CCC2(CCN(C(=O)c3ccccc3)CC2)C1 | 39.18% |
| Cc1nnc(NC(=O)c2c3c(nn2C2CCS(=O)(=O)C2)CCC3)s1 (stereo not given) | 48.68% |
| COCCN1CCC2(CC1)CC(N1CCOCC1)c1ccc(C)cc12 (stereo not given) | 17.47% |
| Cn1cccc1C(=O)NC(C)(C(N)=O)c1cccc(C(F)(F)F)c1 (stereo not given) | -23.95% |
| Cc1c(C2=NS(=O)(=O)N(C)C(C(=O)Nc3ccc(Br)cc3)=C2)cnn1C | 22.84% |
| c1csc(CN2C[C@@H]3OCCN(CC4CCCO4)[C@@H]3C2)c1 (stereo not given in full) | 20.13% |
| COCc1nc(C(=O)N2CCN(Cc3ccsc3)CC2)cs1 | 8.93% |
| Cc1cc(S(=O)(=O)N2CCCN3CCCC3C2)ccc1F (stereo not given) | 6.07% |
| COc1cccc(CN2CCCC(c3cc(C(N)=O)[nH]n3)C2)c1 (stereo not given) | 54.99% |
| Cc1nc(CN2CCN(S(=O)(=O)N3CCOCC3)CC2)oc1C | -9.04% |
| Cn1ccnc1-c1cn(CCCc2csc(N)n2)nn1 | -21.39% |
| O=C(c1ccsc1)N1CCO[C@@H]2CN(Cc3cccs3)C[C@@H]2C1 | 78.93% |
| CCCS(=O)(=O)N1CCCN(CCCOC)CC1 | -14.94% |
| Cc1cc(C)c(C(=O)N2CCc3c(ncn3CCc3ccccc3)C2)[nH]1 | 0.51% |
| CCC(C)(CNC(=O)Nc1nncs1)N1CCOCC1 (stereo not given) | -42.64% |
| O=C(c1cc(CC2(NCC3CCCCC3)COC2)no1)N1CCCCC1 | 54.01% |
| Cc1ccsc1CN(C)CCc1scnc1C | 57.75% |
| COc1cc(Cl)ccc1CNC(=O)N(C)C(C)CS(C)(=O)=O (stereo not given) | -22.82% |
| CC(C)NC(=O)[C@@]12CCO[C@@H]1CCN(Cc1ccco1)C2 | 16.63% |

| SMILES | INHIBITION |
| --- | --- |
| OC(COCc1ccccc1)CSc1nnc2ccccn12 (stereo not given) | 2.9% |
| CC1CCCN(Cc2cccc(C(=O)Nc3nccs3)c2)C1 (stereo not given) | 63.46% |
| O=C1C(Sc2nnnn2C2CC2)CCN1c1ccccc1F (stereo not given) | 21.82% |
| CC1CCN(C(=O)c2cccc3ncccc23)CC1 | -29.11% |
| CC(CS(C)(=O)=O)NCc1cc(Cl)ccc1F (stereo not given) | 50.53% |
| Cn1ccnc1CN1C[C@H]2CN(S(=O)(=O)c3ccccc3)CCN2C1=O | 15.02% |
| O=C1CO[C@@H]2CN(CC3CCOC3)C[C@H]2N1Cc1cccc(F)c1 (stereo not given in full) | -12.84% |
| CNc1nc(CNC(=O)Nc2cccc(F)c2)cs1 | -88.54% |
| Clc1ccc(OCCCN2CCOC(Cn3cncn3)C2)cc1 (stereo not given) | 9.17% |
| Cc1cc2c(cc1Cl)C=CC1(CCN(CC(=O)NC3CCCC3)CC1)O2 | 3.58% |
| CS(=O)(=O)N1CC2(CCN(C(=O)c3csnn3)CC2)c2ccccc21 | 54.01% |
| CC(=O)N1CCC(c2cccc(-c3cccc(C(=O)O)c3)n2)CC1 | 23.7% |
| CC(C)(C)c1coc([C@@H]2COCCN2Cc2c[nH]c3ccccc23)n1 | 27.44% |
| O=C(O)c1ccccc1-n1cnc(CN2CCCCCC2)c1 | 25.41% |
| Cc1ccc2nc(C3CCCN3Cc3nnc(C)s3)[nH]c2c1 (stereo not given) | 78.16% |
| O=C(NCC(F)F)c1cc(-c2ccccc2)nc2ncnn12 | 5.88% |
| COc1ncc(NCc2ccc(F)cc2)cc1C(N)=O | 17.18% |
| O=C(c1ccccc1)C1CCN(C(=O)CC2COCCN2)CC1 (stereo not given) | -13.88% |
| CCS(=O)(=O)NCc1cccnc1N1CCCC(O)C1 (stereo not given) | -5.31% |
| O=C(COc1ccc(Cl)cc1)N1CCOCC1c1ncon1 (stereo not given) | -29.5% |
| C=C(C)COc1ccccc1C(=O)NCCCc1nnn[nH]1 | -24.7% |
